# Measurements reported in the supplement of paper PMC4466140.
# Biological target: SpBzz1-D2
# Test: SPOT peptide array binding signal intensity (averaged, normalized) (arbitrary units (background-subtracted, floor 0; scale differs between SH3 domains)); higher = stronger binding of the SH3 domain to the peptide
# Summary of the method: (§1)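 To measure binding, SH3 domains from four yeast species were fused to GST, expressed in E. coli BL21(DE3) and purified on glutathione Sepharose. Each domain was incubated at 10 μg/ml overnight at 4°C on cellulose membranes with synthetic 15-mer peptides whose cysteines were replaced by serines. Anti-GST antibody, an HRP anti-mouse secondary and luminol were used for detection, and images were quantified with Genespotter. Reported binding signal is normalized, background-subtracted spot intensity averaged over replicates, in arbitrary units that differ between domains.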
row,Binder,SPOT peptide array binding signal intensity
1,RFKRHRLEFPFNESE,≤ 0
2,QHQQRQPKRPKRYSL,1.5

# Biological target: SpCyk3
# Test: as above
# Summary of the method: as §1
row,Binder,SPOT peptide array binding signal intensity
1,RFKRHRLEFPFNESE,≤ 0
2,QHQQRQPKRPKRYSL,10.5

# Biological target: SpHof1
# Test: as above
# Summary of the method: as §1
row,Binder,SPOT peptide array binding signal intensity
1,RFKRHRLEFPFNESE,68.2
2,QHQQRQPKRPKRYSL,81

# Biological target: SpHof1-2
# Test: as above
# Summary of the method: as §1
row,Binder,SPOT peptide array binding signal intensity
1,RFKRHRLEFPFNESE,12.2
2,QHQQRQPKRPKRYSL,18.8

# Biological target: SpHof1-3
# Test: as above
# Summary of the method: as §1
row,Binder,SPOT peptide array binding signal intensity
1,RFKRHRLEFPFNESE,348
2,QHQQRQPKRPKRYSL,169

# Biological target: SpHse1
# Test: as above
# Summary of the method: as §1
row,Binder,SPOT peptide array binding signal intensity
1,RFKRHRLEFPFNESE,640
2,QHQQRQPKRPKRYSL,75.2

# Biological target: SpLsb1
# Test: as above
# Summary of the method: as §1
row,Binder,SPOT peptide array binding signal intensity
1,RFKRHRLEFPFNESE,10.8
2,QHQQRQPKRPKRYSL,73.8

# Biological target: SpLsb4
# Test: as above
# Summary of the method: as §1
row,Binder,SPOT peptide array binding signal intensity
1,RFKRHRLEFPFNESE,30.5
2,QHQQRQPKRPKRYSL,2350

# Biological target: SpMyo1
# Test: as above
# Summary of the method: as §1
row,Binder,SPOT peptide array binding signal intensity
1,RFKRHRLEFPFNESE,0.5
2,QHQQRQPKRPKRYSL,7.75

# Biological target: SpNbp2
# Test: as above
# Summary of the method: as §1
row,Binder,SPOT peptide array binding signal intensity
1,RFKRHRLEFPFNESE,298
2,QHQQRQPKRPKRYSL,267

# Biological target: SpPex13
# Test: as above
# Summary of the method: as §1
row,Binder,SPOT peptide array binding signal intensity
1,RFKRHRLEFPFNESE,15
2,QHQQRQPKRPKRYSL,12

# Biological target: SpRvs167
# Test: as above
# Summary of the method: as §1
row,Binder,SPOT peptide array binding signal intensity
1,RFKRHRLEFPFNESE,22.5
2,QHQQRQPKRPKRYSL,26.8

# Biological target: SpSla1-D1-D2
# Test: as above
# Summary of the method: as §1
row,Binder,SPOT peptide array binding signal intensity
1,RFKRHRLEFPFNESE,≤ 0
2,QHQQRQPKRPKRYSL,≤ 0

# Biological target: SpSla1-D3
# Test: as above
# Summary of the method: as §1
row,Binder,SPOT peptide array binding signal intensity
1,RFKRHRLEFPFNESE,26
2,QHQQRQPKRPKRYSL,6

# Biological target: AgAbp1
# Test: as above
# Summary of the method: as §1
row,Binder,SPOT peptide array binding signal intensity
1,QHQQRQPKRPKRYSL,147

# Biological target: AgBbc1
# Test: as above
# Summary of the method: as §1
row,Binder,SPOT peptide array binding signal intensity
1,QHQQRQPKRPKRYSL,293

# Biological target: AgBem1-D1
# Test: as above
# Summary of the method: as §1
row,Binder,SPOT peptide array binding signal intensity
1,QHQQRQPKRPKRYSL,112

# Biological target: AgBzz1-D1
# Test: as above
# Summary of the method: as §1
row,Binder,SPOT peptide array binding signal intensity
1,QHQQRQPKRPKRYSL,55.5

# Biological target: AgBzz1-D2
# Test: as above
# Summary of the method: as §1
row,Binder,SPOT peptide array binding signal intensity
1,QHQQRQPKRPKRYSL,19

# Biological target: AgCyk3
# Test: as above
# Summary of the method: as §1
row,Binder,SPOT peptide array binding signal intensity
1,QHQQRQPKRPKRYSL,11

# Biological target: AgFus1
# Test: as above
# Summary of the method: as §1
row,Binder,SPOT peptide array binding signal intensity
1,QHQQRQPKRPKRYSL,98.5

# Biological target: AgHof1
# Test: as above
# Summary of the method: as §1
row,Binder,SPOT peptide array binding signal intensity
1,QHQQRQPKRPKRYSL,34.5

# Biological target: AgHse1
# Test: as above
# Summary of the method: as §1
row,Binder,SPOT peptide array binding signal intensity
1,QHQQRQPKRPKRYSL,353

# Biological target: AgLsb1
# Test: as above
# Summary of the method: as §1
row,Binder,SPOT peptide array binding signal intensity
1,QHQQRQPKRPKRYSL,15

# Biological target: AgLsb4
# Test: as above
# Summary of the method: as §1
row,Binder,SPOT peptide array binding signal intensity
1,QHQQRQPKRPKRYSL,151

# Biological target: AgMyo5
# Test: as above
# Summary of the method: as §1
row,Binder,SPOT peptide array binding signal intensity
1,QHQQRQPKRPKRYSL,1.5

# Biological target: AgNbp2
# Test: as above
# Summary of the method: as §1
row,Binder,SPOT peptide array binding signal intensity
1,QHQQRQPKRPKRYSL,654

# Biological target: AgRvs167
# Test: as above
# Summary of the method: as §1
row,Binder,SPOT peptide array binding signal intensity
1,QHQQRQPKRPKRYSL,6

# Biological target: AgSho1
# Test: as above
# Summary of the method: as §1
row,Binder,SPOT peptide array binding signal intensity
1,QHQQRQPKRPKRYSL,12

# Biological target: AgSla1-D1-D2
# Test: as above
# Summary of the method: as §1
row,Binder,SPOT peptide array binding signal intensity
1,QHQQRQPKRPKRYSL,288

# Biological target: AgSla1-D3
# Test: as above
# Summary of the method: as §1
row,Binder,SPOT peptide array binding signal intensity
1,QHQQRQPKRPKRYSL,3.5

# Biological target: CaAbp1-D1
# Test: as above
# Summary of the method: as §1
row,Binder,SPOT peptide array binding signal intensity
1,QHQQRQPKRPKRYSL,1050

# Biological target: CaAbp1-D2
# Test: as above
# Summary of the method: as §1
row,Binder,SPOT peptide array binding signal intensity
1,QHQQRQPKRPKRYSL,639

# Biological target: CaBbc1
# Test: as above
# Summary of the method: as §1
row,Binder,SPOT peptide array binding signal intensity
1,QHQQRQPKRPKRYSL,792

# Biological target: CaBem1-D1
# Test: as above
# Summary of the method: as §1
row,Binder,SPOT peptide array binding signal intensity
1,QHQQRQPKRPKRYSL,20

# Biological target: CaBzz1-D1
# Test: as above
# Summary of the method: as §1
row,Binder,SPOT peptide array binding signal intensity
1,QHQQRQPKRPKRYSL,59

# Biological target: CaBzz1-D2
# Test: as above
# Summary of the method: as §1
row,Binder,SPOT peptide array binding signal intensity
1,QHQQRQPKRPKRYSL,94

# Biological target: CaCyk3
# Test: as above
# Summary of the method: as §1
row,Binder,SPOT peptide array binding signal intensity
1,QHQQRQPKRPKRYSL,211

# Biological target: CaFus1
# Test: as above
# Summary of the method: as §1
row,Binder,SPOT peptide array binding signal intensity
1,QHQQRQPKRPKRYSL,126

# Biological target: CaHof1
# Test: as above
# Summary of the method: as §1
row,Binder,SPOT peptide array binding signal intensity
1,QHQQRQPKRPKRYSL,2

# Biological target: CaHse1
# Test: as above
# Summary of the method: as §1
row,Binder,SPOT peptide array binding signal intensity
1,QHQQRQPKRPKRYSL,175

# Biological target: CaLsb1
# Test: as above
# Summary of the method: as §1
row,Binder,SPOT peptide array binding signal intensity
1,QHQQRQPKRPKRYSL,2.5

# Biological target: CaLsb4
# Test: as above
# Summary of the method: as §1
row,Binder,SPOT peptide array binding signal intensity
1,QHQQRQPKRPKRYSL,1810

# Biological target: CaMyo5
# Test: as above
# Summary of the method: as §1
row,Binder,SPOT peptide array binding signal intensity
1,QHQQRQPKRPKRYSL,12

# Biological target: CaNbp2
# Test: as above
# Summary of the method: as §1
row,Binder,SPOT peptide array binding signal intensity
1,QHQQRQPKRPKRYSL,492

# Biological target: CaRvs167
# Test: as above
# Summary of the method: as §1
row,Binder,SPOT peptide array binding signal intensity
1,QHQQRQPKRPKRYSL,18.5

# Biological target: CaRvs167-3
# Test: as above
# Summary of the method: as §1
row,Binder,SPOT peptide array binding signal intensity
1,QHQQRQPKRPKRYSL,38.2

# Biological target: CaSho1
# Test: as above
# Summary of the method: as §1
row,Binder,SPOT peptide array binding signal intensity
1,QHQQRQPKRPKRYSL,56.5

# Biological target: CaSla1-D1-D2
# Test: as above
# Summary of the method: as §1
row,Binder,SPOT peptide array binding signal intensity
1,QHQQRQPKRPKRYSL,558

# Biological target: CaSla1-D3
# Test: as above
# Summary of the method: as §1
row,Binder,SPOT peptide array binding signal intensity
1,QHQQRQPKRPKRYSL,26.2

# Biological target: ScAbp1
# Test: as above
# Summary of the method: as §1
row,Binder,SPOT peptide array binding signal intensity
1,QHQQRQPKRPKRYSL,43

# Biological target: ScBbc1
# Test: as above
# Summary of the method: as §1
row,Binder,SPOT peptide array binding signal intensity
1,QHQQRQPKRPKRYSL,251

# Biological target: ScBem1-D1
# Test: as above
# Summary of the method: as §1
row,Binder,SPOT peptide array binding signal intensity
1,QHQQRQPKRPKRYSL,14

# Biological target: ScBzz1-D1
# Test: as above
# Summary of the method: as §1
row,Binder,SPOT peptide array binding signal intensity
1,QHQQRQPKRPKRYSL,9

# Biological target: ScBzz1-D2
# Test: as above
# Summary of the method: as §1
row,Binder,SPOT peptide array binding signal intensity
1,QHQQRQPKRPKRYSL,12

# Biological target: ScCyk3
# Test: as above
# Summary of the method: as §1
row,Binder,SPOT peptide array binding signal intensity
1,QHQQRQPKRPKRYSL,216

# Biological target: ScFus1
# Test: as above
# Summary of the method: as §1
row,Binder,SPOT peptide array binding signal intensity
1,QHQQRQPKRPKRYSL,54.5

# Biological target: ScHof1
# Test: as above
# Summary of the method: as §1
row,Binder,SPOT peptide array binding signal intensity
1,QHQQRQPKRPKRYSL,≤ 0

# Biological target: ScHse1
# Test: as above
# Summary of the method: as §1
row,Binder,SPOT peptide array binding signal intensity
1,QHQQRQPKRPKRYSL,409

# Biological target: ScLsb1
# Test: as above
# Summary of the method: as §1
row,Binder,SPOT peptide array binding signal intensity
1,QHQQRQPKRPKRYSL,25.8

# Biological target: ScLsb2
# Test: as above
# Summary of the method: as §1
row,Binder,SPOT peptide array binding signal intensity
1,QHQQRQPKRPKRYSL,45

# Biological target: ScLsb3
# Test: as above
# Summary of the method: as §1
row,Binder,SPOT peptide array binding signal intensity
1,QHQQRQPKRPKRYSL,1410

# Biological target: ScLsb4
# Test: as above
# Summary of the method: as §1
row,Binder,SPOT peptide array binding signal intensity
1,QHQQRQPKRPKRYSL,140

# Biological target: ScMyo3
# Test: as above
# Summary of the method: as §1
row,Binder,SPOT peptide array binding signal intensity
1,QHQQRQPKRPKRYSL,4.25

# Biological target: ScMyo5
# Test: as above
# Summary of the method: as §1
row,Binder,SPOT peptide array binding signal intensity
1,QHQQRQPKRPKRYSL,7.75

# Biological target: ScNbp2
# Test: as above
# Summary of the method: as §1
row,Binder,SPOT peptide array binding signal intensity
1,QHQQRQPKRPKRYSL,620

# Biological target: ScPex13
# Test: as above
# Summary of the method: as §1
row,Binder,SPOT peptide array binding signal intensity
1,QHQQRQPKRPKRYSL,88.8

# Biological target: ScRvs167
# Test: as above
# Summary of the method: as §1
row,Binder,SPOT peptide array binding signal intensity
1,QHQQRQPKRPKRYSL,129

# Biological target: ScSho1
# Test: as above
# Summary of the method: as §1
row,Binder,SPOT peptide array binding signal intensity
1,QHQQRQPKRPKRYSL,196

# Biological target: ScSla1-D1-D2
# Test: as above
# Summary of the method: as §1
row,Binder,SPOT peptide array binding signal intensity
1,QHQQRQPKRPKRYSL,372

# Biological target: ScSla1-D3
# Test: as above
# Summary of the method: as §1
row,Binder,SPOT peptide array binding signal intensity
1,QHQQRQPKRPKRYSL,22.2

# Biological target: SpAbp1-D1
# Test: as above
# Summary of the method: as §1
row,Binder,SPOT peptide array binding signal intensity
1,QHQQRQPKRPKRYSL,426

# Biological target: SpBbc1
# Test: as above
# Summary of the method: as §1
row,Binder,SPOT peptide array binding signal intensity
1,QHQQRQPKRPKRYSL,31

# Biological target: SpBzz1-D1
# Test: as above
# Summary of the method: as §1
row,Binder,SPOT peptide array binding signal intensity
1,QHQQRQPKRPKRYSL,250
